Reference: ChEMBL document CHEMBL1961873, “Compounds: GSK PKIS; Assays: Nanosyn kinase panel” (2012)

Key:
[1] = molecular target: Protein kinase C gamma type (Homo sapiens) (UniProt P05129); conditions: at 1 µM;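 note: each value is an averaged percent inhibition of the enzyme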
[2] = molecular target: T1, Protein kinase C iota type (Homo sapiens) (UniProt P41743); conditions: at 0.1 µM
T1 sequence (whole entry): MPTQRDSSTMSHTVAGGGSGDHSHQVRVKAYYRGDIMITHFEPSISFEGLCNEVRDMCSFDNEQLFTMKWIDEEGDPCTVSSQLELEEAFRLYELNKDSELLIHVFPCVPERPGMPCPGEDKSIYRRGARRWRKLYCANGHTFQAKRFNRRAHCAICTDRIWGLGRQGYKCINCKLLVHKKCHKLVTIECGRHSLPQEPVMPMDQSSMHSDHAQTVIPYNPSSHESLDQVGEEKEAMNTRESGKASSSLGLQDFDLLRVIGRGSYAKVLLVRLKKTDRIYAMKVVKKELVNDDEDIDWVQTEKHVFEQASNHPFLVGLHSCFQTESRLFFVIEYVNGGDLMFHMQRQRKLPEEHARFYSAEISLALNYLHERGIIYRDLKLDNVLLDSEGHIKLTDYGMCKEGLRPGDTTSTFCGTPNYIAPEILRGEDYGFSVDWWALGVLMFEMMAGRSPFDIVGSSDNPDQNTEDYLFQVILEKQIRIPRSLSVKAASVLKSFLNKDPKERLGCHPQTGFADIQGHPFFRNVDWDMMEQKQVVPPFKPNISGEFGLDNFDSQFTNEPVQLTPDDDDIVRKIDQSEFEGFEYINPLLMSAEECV

[3] = molecular target: T1, Protein kinase C iota type (Homo sapiens); conditions: at 1 µM
[4] = molecular target: Protein kinase C theta type (Homo sapiens) (UniProt Q04759); conditions: at 0.1 µM
[5] = molecular target: Protein kinase C theta type (Homo sapiens) (UniProt Q04759); conditions: at 1 µM
[6] = molecular target: Protein kinase C beta type (Homo sapiens) (UniProt P05771); conditions: at 0.1 µM
[7] = molecular target: Protein kinase C beta type (Homo sapiens) (UniProt P05771); conditions: at 1 µM
[8] = molecular target: T2, Serine/threonine-protein kinase D1 (Homo sapiens) (UniProt Q15139); conditions: at 0.1 µM
T2 sequence (whole entry): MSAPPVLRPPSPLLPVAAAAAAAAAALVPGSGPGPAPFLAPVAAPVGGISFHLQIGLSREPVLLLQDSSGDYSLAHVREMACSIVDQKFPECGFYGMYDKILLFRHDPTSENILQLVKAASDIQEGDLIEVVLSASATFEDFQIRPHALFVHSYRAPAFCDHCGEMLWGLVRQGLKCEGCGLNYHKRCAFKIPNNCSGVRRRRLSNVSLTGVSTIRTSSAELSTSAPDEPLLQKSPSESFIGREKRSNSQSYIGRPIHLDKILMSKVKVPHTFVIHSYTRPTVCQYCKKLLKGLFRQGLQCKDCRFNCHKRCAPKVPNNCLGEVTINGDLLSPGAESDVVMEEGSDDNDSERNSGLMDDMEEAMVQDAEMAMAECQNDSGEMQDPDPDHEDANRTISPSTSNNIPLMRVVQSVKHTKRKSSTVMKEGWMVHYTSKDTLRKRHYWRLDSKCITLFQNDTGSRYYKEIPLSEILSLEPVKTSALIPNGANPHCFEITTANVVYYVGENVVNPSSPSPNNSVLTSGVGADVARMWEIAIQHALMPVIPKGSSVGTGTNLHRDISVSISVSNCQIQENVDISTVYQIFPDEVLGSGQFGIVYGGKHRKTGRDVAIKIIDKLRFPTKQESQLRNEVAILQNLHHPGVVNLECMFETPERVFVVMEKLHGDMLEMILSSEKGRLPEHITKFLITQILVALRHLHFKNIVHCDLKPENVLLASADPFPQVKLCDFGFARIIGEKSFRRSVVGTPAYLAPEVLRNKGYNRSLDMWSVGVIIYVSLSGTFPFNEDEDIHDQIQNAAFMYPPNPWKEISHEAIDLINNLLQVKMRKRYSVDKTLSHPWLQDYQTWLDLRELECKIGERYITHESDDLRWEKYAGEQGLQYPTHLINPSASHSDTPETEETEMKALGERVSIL

[9] = molecular target: T2, Serine/threonine-protein kinase D1 (Homo sapiens); conditions: at 1 µM
[10] = molecular target: T3, Serine/threonine-protein kinase D2 (Homo sapiens) (UniProt Q9BZL6); conditions: at 0.1 µM;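 note: reported percent inhibition values are means, part of the GSK PKIS kinase panel screen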
T3 sequence (whole entry): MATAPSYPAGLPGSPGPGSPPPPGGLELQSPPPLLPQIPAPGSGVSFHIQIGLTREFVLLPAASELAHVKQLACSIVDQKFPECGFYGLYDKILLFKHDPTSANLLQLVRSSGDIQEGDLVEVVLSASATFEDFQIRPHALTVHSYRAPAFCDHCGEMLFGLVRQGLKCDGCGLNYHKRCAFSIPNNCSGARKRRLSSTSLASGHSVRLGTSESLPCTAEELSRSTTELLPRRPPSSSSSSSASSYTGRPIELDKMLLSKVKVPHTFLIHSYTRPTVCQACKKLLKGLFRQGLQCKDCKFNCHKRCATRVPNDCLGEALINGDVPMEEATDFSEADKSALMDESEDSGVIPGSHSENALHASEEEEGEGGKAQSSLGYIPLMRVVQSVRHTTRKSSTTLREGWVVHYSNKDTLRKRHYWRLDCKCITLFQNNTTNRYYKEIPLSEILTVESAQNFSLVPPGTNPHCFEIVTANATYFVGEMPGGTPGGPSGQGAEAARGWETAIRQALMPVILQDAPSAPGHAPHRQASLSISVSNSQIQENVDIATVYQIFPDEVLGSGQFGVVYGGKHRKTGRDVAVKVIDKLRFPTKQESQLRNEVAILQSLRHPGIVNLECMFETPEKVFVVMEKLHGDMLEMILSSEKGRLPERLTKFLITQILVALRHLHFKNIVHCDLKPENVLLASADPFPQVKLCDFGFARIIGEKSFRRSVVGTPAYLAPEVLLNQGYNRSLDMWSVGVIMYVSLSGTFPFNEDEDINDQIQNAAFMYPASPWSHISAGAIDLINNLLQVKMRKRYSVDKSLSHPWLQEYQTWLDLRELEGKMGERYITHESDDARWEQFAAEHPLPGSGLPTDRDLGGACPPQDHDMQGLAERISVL

Protein kinase C beta type (Homo sapiens), sequence (P05771 2-671 limits assumed): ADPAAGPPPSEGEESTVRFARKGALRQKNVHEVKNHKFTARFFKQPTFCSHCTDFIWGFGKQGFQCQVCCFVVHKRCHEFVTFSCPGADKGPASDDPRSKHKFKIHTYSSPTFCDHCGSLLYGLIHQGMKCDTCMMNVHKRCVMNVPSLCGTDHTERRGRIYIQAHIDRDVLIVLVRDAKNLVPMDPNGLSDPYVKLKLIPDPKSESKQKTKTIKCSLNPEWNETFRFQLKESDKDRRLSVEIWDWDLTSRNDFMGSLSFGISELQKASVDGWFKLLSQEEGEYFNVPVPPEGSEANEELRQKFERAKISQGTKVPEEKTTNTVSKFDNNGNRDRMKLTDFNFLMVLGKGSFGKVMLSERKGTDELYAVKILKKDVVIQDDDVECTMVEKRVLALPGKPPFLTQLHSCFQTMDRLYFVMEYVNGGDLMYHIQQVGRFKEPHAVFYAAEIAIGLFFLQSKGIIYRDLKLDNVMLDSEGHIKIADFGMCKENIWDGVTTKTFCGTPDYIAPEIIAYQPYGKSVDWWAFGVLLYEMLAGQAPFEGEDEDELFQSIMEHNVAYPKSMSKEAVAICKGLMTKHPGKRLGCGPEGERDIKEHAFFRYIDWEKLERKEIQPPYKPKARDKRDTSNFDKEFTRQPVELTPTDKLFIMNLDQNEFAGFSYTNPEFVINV
Protein kinase C theta type (Homo sapiens), sequence (Q04759 whole entry, looked up): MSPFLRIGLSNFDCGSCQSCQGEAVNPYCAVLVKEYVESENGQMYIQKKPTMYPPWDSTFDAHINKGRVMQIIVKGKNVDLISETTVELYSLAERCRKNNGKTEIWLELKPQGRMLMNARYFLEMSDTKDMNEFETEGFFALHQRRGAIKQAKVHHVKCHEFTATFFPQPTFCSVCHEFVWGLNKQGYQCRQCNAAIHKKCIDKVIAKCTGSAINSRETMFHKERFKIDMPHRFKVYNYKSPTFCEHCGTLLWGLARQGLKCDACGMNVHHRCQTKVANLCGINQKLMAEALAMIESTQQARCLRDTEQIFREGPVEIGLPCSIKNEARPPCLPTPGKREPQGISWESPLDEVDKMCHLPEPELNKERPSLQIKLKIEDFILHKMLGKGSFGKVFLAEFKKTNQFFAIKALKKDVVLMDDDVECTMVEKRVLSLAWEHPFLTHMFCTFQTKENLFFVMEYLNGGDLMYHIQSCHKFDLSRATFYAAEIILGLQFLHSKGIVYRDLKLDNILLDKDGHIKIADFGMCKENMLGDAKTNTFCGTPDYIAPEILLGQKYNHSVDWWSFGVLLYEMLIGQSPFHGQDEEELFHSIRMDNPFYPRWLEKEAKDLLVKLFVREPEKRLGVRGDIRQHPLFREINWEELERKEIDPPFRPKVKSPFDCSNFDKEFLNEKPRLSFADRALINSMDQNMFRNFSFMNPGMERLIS

| Structure (SMILES) | inhibition [1] | inhibition [2] | inhibition [3] | inhibition [4] | inhibition [5] | inhibition [6] | inhibition [7] | inhibition [8] | inhibition [9] | inhibition [10] |
| --- | --- | --- | --- | --- | --- | --- | --- | --- | --- | --- |
| Cc1cc(-c2ccco2)cc(C)c1/C=C/c1cncc(-c2nn[nH]n2)c1 | 1.85% | 0.32% | -0.83% | 0.29% | -0.04% | -0.04% | -0.06% | 0.58% | 2.09% | 0.97% |
| COc1cc(C=NNc2ncnc3c2cnn3Cc2ccccc2)ccc1O | 2.96% | -1.06% | -0.54% | -1.05% | 1.99% | -1.09% | 1.44% | -4.01% | -1.69% | -3.31% |
| CCn1c(-c2nonc2N)nc2c(C#CCN)ncc(OCCCN)c21 | 4.01% | 2.51% | 16.5% | 6.73% | 38.6% | 4.07% | 12% | -1.16% | -3.02% | -2.14% |
| CCn1c(-c2nonc2N)nc2c(C#CC(C)(C)O)nc(O[C@@H](CN)c3ccccc3)cc21 | 81.1% | 3.68% | 26.4% | 73.5% | 84.8% | 49.2% | 80.5% | 8.23% | 61.6% | 9.02% |
| COc1cccc(-n2ncc3c(N/N=C/c4ccncc4)ncnc32)c1 | 7.85% | 3.39% | 13.1% | 2.97% | 5.71% | 2.37% | 9.57% | 4.37% | 10.1% | 4.75% |
| NS(=O)(=O)c1ccc(N/C=C2\C(=O)Nc3ccc4ncsc4c32)cc1 | 5.52% | 1.93% | 2.78% | 3.02% | 6.57% | 1.34% | 3.28% | 22.4% | 67.3% | 16.3% |
| Fc1ccc(-c2ncn(C3CCNCC3)c2-c2ccnc(Oc3ccccc3)n2)cc1 | 2.28% | 0.81% | 1.84% | 1.21% | 1.59% | 1.22% | 5.65% | -1.04% | 0.79% | -1.14% |
| CCn1c(-c2nonc2N)nc2c(C#CC(C)(C)O)ncc(OC[C@@H]3CCCN3)c21 | 44.6% | 0.62% | 11.4% | 30% | 72.3% | 7.63% | 37.1% | 2.68% | 19.2% | 4.02% |
| NC(=O)c1sc(-n2cnc3cc(C(F)(F)F)ccc32)cc1OCc1ccccc1Br | 2.52% | 0.97% | 0.63% | 0.18% | 0.55% | 0.4% | 0.57% | 1.33% | 1.94% | 1.96% |
| CCn1c(-c2nonc2N)nc2c(C#CC(C)(C)O)ncc(OCC3CCNCC3)c21 | 39.9% | -0.7% | 13.5% | 21.5% | 65.5% | 8.97% | 37.6% | -0.45% | 6.01% | -0.27% |
| COc1cc2c(cc1Nc1nc(Nc3ccsc3C(N)=O)c3cc[nH]c3n1)N(C(=O)CN(C)C)CCC2 | – | -0.4% | -0.5% | 4.39% | 10.2% | -1.27% | 2.49% | 3.95% | 19.8% | 12.2% |
| Nc1nonc1-c1nc2cnccc2n1C1CCCCC1 | 49% | -0.01% | 4.76% | 10.3% | 55.2% | 6.66% | 33.7% | -0.73% | 2.75% | -1.07% |
| COc1cccc(COc2cc(-n3cnc4ccccc43)sc2C(N)=O)c1 | 3.94% | -0.74% | -0.85% | 1.23% | 1.18% | 0.72% | 1.77% | 0.37% | 1.82% | 1.64% |
| NS(=O)(=O)c1ccc(-c2ccc3c(NC(=O)C4CC4)n[nH]c3c2)cc1 | 0.37% | 1.06% | 3.22% | 1.13% | -0.43% | 0.67% | 1.78% | 1.17% | 1.47% | 1.52% |
